# B1: unnamed (peptide)
# chain: SGVRLPAPPPPPRRG
# Assays:
# Experiment in all cases: SPOT peptide array binding signal intensity (averaged, normalized) (arbitrary units (background-subtracted, floor 0; scale differs between SH3 domains)); higher = stronger binding of the SH3 domain to the peptide
# [1] = target: AgAbp1
# Outline: (§1)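 To measure binding, SH3 domains from four yeast species were fused to GST, expressed in E. coli BL21(DE3) and purified on glutathione Sepharose. Each domain was incubated at 10 μg/ml overnight at 4°C on cellulose membranes with synthetic 15-mer peptides whose cysteines were replaced by serines. Anti-GST antibody, an HRP anti-mouse secondary and luminol were used for detection, and images were quantified with Genespotter. Reported binding signal is normalized, background-subtracted spot intensity averaged over replicates, in arbitrary units that differ between domains.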
# [2] = target: AgBbc1
# Outline: as §1
# [3] = target: AgBem1-D1
# Outline: as §1
# [4] = target: AgBzz1-D1
# Outline: as §1
# [5] = target: AgBzz1-D2
# Outline: as §1
# [6] = target: AgCyk3
# Outline: as §1
# [7] = target: AgFus1
# Outline: as §1
# [8] = target: AgHof1
# Outline: as §1
# [9] = target: AgHse1
# Outline: as §1
# [10] = target: AgLsb1
# Outline: as §1
# [11] = target: AgLsb4
# Outline: as §1
# [12] = target: AgMyo5
# Outline: as §1
# [13] = target: AgNbp2
# Outline: as §1
# [14] = target: AgRvs167
# Outline: as §1
# [15] = target: AgSho1
# Outline: as §1
# [16] = target: AgSla1-D1-D2
# Outline: as §1
# [17] = target: AgSla1-D3
# Outline: as §1
# [18] = target: CaAbp1-D1
# Outline: as §1
# [19] = target: CaAbp1-D2
# Outline: as §1
# [20] = target: CaBbc1
# Outline: as §1
# [21] = target: CaBem1-D1
# Outline: as §1
# [22] = target: CaBzz1-D1
# Outline: as §1
# [23] = target: CaBzz1-D2
# Outline: as §1
# [24] = target: CaCyk3
# Outline: as §1
# [25] = target: CaFus1
# Outline: as §1
# [26] = target: CaHof1
# Outline: as §1
# [27] = target: CaHse1
# Outline: as §1
# [28] = target: CaLsb1
# Outline: as §1
# [29] = target: CaLsb4
# Outline: as §1
# [30] = target: CaMyo5
# Outline: as §1
# [31] = target: CaNbp2
# Outline: as §1
# [32] = target: CaRvs167
# Outline: as §1
# [33] = target: CaRvs167-3
# Outline: as §1
# [34] = target: CaSho1
# Outline: as §1
# [35] = target: CaSla1-D1-D2
# Outline: as §1
# [36] = target: CaSla1-D3
# Outline: as §1
# [37] = target: ScAbp1
# Outline: as §1
# [38] = target: ScBbc1
# Outline: as §1
# [39] = target: ScBem1-D1
# Outline: as §1
# [40] = target: ScBzz1-D1
# Outline: as §1
# [41] = target: ScBzz1-D2
# Outline: as §1
# [42] = target: ScCyk3
# Outline: as §1
# [43] = target: ScFus1
# Outline: as §1
# [44] = target: ScHof1
# Outline: as §1
# [45] = target: ScHse1
# Outline: as §1
# [46] = target: ScLsb1
# Outline: as §1
# [47] = target: ScLsb2
# Outline: as §1
# [48] = target: ScLsb3
# Outline: as §1
# [49] = target: ScLsb4
# Outline: as §1
# [50] = target: ScMyo3
# Outline: as §1
# [51] = target: ScMyo5
# Outline: as §1
# [52] = target: ScNbp2
# Outline: as §1
# [53] = target: ScPex13
# Outline: as §1
# [54] = target: ScRvs167
# Outline: as §1
# [55] = target: ScSho1
# Outline: as §1
# [56] = target: ScSla1-D1-D2
# Outline: as §1
# [57] = target: ScSla1-D3
# Outline: as §1
# [58] = target: SpAbp1-D1
# Outline: as §1
# [59] = target: SpBbc1
# Outline: as §1
# [60] = target: SpBzz1-D1
# Outline: as §1
# [61] = target: SpBzz1-D2
# Outline: as §1
# [62] = target: SpCyk3
# Outline: as §1
# [63] = target: SpHof1
# Outline: as §1
# [64] = target: SpHof1-2
# Outline: as §1
# [65] = target: SpHof1-3
# Outline: as §1
# [66] = target: SpHse1
# Outline: as §1
# [67] = target: SpLsb1
# Outline: as §1
# [68] = target: SpLsb4
# Outline: as §1
# [69] = target: SpMyo1
# Outline: as §1
# [70] = target: SpNbp2
# Outline: as §1
# [71] = target: SpPex13
# Outline: as §1
# [72] = target: SpRvs167
# Outline: as §1
# [73] = target: SpSla1-D1-D2
# Outline: as §1
# [74] = target: SpSla1-D3
# Outline: as §1
binder,measurement,setting,value
B1,SPOT peptide array binding signal intensity,[1],606
same,SPOT peptide array binding signal intensity,[2],1230
same,SPOT peptide array binding signal intensity,[3],36
same,SPOT peptide array binding signal intensity,[4],404
same,SPOT peptide array binding signal intensity,[5],140
same,SPOT peptide array binding signal intensity,[6],2
same,SPOT peptide array binding signal intensity,[7],21
same,SPOT peptide array binding signal intensity,[8],472
same,SPOT peptide array binding signal intensity,[9],24.5
same,SPOT peptide array binding signal intensity,[10],699
same,SPOT peptide array binding signal intensity,[11],1040
same,SPOT peptide array binding signal intensity,[12],579
same,SPOT peptide array binding signal intensity,[13],1250
same,SPOT peptide array binding signal intensity,[14],1310
same,SPOT peptide array binding signal intensity,[15],36
same,SPOT peptide array binding signal intensity,[16],38
same,SPOT peptide array binding signal intensity,[17],61
same,SPOT peptide array binding signal intensity,[18],1510
same,SPOT peptide array binding signal intensity,[19],1030
same,SPOT peptide array binding signal intensity,[20],1050
same,SPOT peptide array binding signal intensity,[21],544
same,SPOT peptide array binding signal intensity,[22],3080
same,SPOT peptide array binding signal intensity,[23],1360
same,SPOT peptide array binding signal intensity,[24],44
same,SPOT peptide array binding signal intensity,[25],74
same,SPOT peptide array binding signal intensity,[26],114
same,SPOT peptide array binding signal intensity,[27],20
same,SPOT peptide array binding signal intensity,[28],0.5
same,SPOT peptide array binding signal intensity,[29],1890
same,SPOT peptide array binding signal intensity,[30],42
same,SPOT peptide array binding signal intensity,[31],216
same,SPOT peptide array binding signal intensity,[32],1350
same,SPOT peptide array binding signal intensity,[33],10.2
same,SPOT peptide array binding signal intensity,[34],34
same,SPOT peptide array binding signal intensity,[35],3580
same,SPOT peptide array binding signal intensity,[36],77.2
same,SPOT peptide array binding signal intensity,[37],452
same,SPOT peptide array binding signal intensity,[38],267
same,SPOT peptide array binding signal intensity,[39],≤ 0
same,SPOT peptide array binding signal intensity,[40],257
same,SPOT peptide array binding signal intensity,[41],36
same,SPOT peptide array binding signal intensity,[42],6.5
same,SPOT peptide array binding signal intensity,[43],3.5
same,SPOT peptide array binding signal intensity,[44],482
same,SPOT peptide array binding signal intensity,[45],169
same,SPOT peptide array binding signal intensity,[46],438
same,SPOT peptide array binding signal intensity,[47],438
same,SPOT peptide array binding signal intensity,[48],2990
same,SPOT peptide array binding signal intensity,[49],2100
same,SPOT peptide array binding signal intensity,[50],1670
same,SPOT peptide array binding signal intensity,[51],864
same,SPOT peptide array binding signal intensity,[52],622
same,SPOT peptide array binding signal intensity,[53],1050
same,SPOT peptide array binding signal intensity,[54],3210
same,SPOT peptide array binding signal intensity,[55],1100
same,SPOT peptide array binding signal intensity,[56],2820
same,SPOT peptide array binding signal intensity,[57],9
same,SPOT peptide array binding signal intensity,[58],2280
same,SPOT peptide array binding signal intensity,[59],19.2
same,SPOT peptide array binding signal intensity,[60],3360
same,SPOT peptide array binding signal intensity,[61],1490
same,SPOT peptide array binding signal intensity,[62],17
same,SPOT peptide array binding signal intensity,[63],248
same,SPOT peptide array binding signal intensity,[64],231
same,SPOT peptide array binding signal intensity,[65],1500
same,SPOT peptide array binding signal intensity,[66],67.5
same,SPOT peptide array binding signal intensity,[67],870
same,SPOT peptide array binding signal intensity,[68],6010
same,SPOT peptide array binding signal intensity,[69],502
same,SPOT peptide array binding signal intensity,[70],26
same,SPOT peptide array binding signal intensity,[71],35
same,SPOT peptide array binding signal intensity,[72],2550
same,SPOT peptide array binding signal intensity,[73],993
same,SPOT peptide array binding signal intensity,[74],0.5

# Source: the supplement of paper PMC4466140
